Laboratory results published in PMC11062922 (Nature Chemical Biology, 2023).
Read-outs that look alike come from different tables or passages of the source.

Experiments:
LATS1 = conditions: read-out: apparent Kd, n = 1
MAP2K2 = conditions: read-out: apparent Kd, n = 1
[1] = compound concentrations:100 nM and 1000 nM (sheet 'Lestaurtinib' of Supplementary Table 1),run:Lestaurtinib_02624_R1,Plate:MR020
[2] = compound concentrations:100 nM and 1000 nM (sheet 'Lestaurtinib' of Supplementary Table 1),run:Lestaurtinib_02624_R2,Plate:MR020
[3] = compound concentrations:100 nM and 1000 nM (sheet 'Lestaurtinib' of Supplementary Table 1),run:Lestaurtinib_02624_R3,Plate:MR020
[4] = compound concentrations:100 nM and 1000 nM (sheet 'Lestaurtinib' of Supplementary Table 1),run:Lestaurtinib_02724_R1,Plate:MR021
[5] = compound concentrations:100 nM and 1000 nM (sheet 'Lestaurtinib' of Supplementary Table 1),run:Lestaurtinib_02752_R1,Plate:MR025
[6] = compound concentrations:100 nM and 1000 nM (sheet 'Lestaurtinib' of Supplementary Table 1),run:Lestaurtinib_02752_R2,Plate:MR025

Substance: Lestaurtinib
- potency estimated from few doses (LATS1; [1]): 25.8 nM
- potency estimated from few doses (LATS1; [2]): 40.9 nM
- potency estimated from few doses (LATS1; [3]): 38.9 nM
- potency estimated from few doses (LATS1; [4]): 13.4 nM
- potency estimated from few doses (LATS1; compound concentrations:100 nM and 1000 nM (sheet 'Lestaurtinib' of Supplementary Table 1),run:Lestaurtinib_02724_R3,Plate:MR021): 13.2 nM
- potency estimated from few doses (LATS1; compound concentrations:100 nM and 1000 nM (sheet 'Lestaurtinib' of Supplementary Table 1),run:Lestaurtinib_02741_R2,Plate:MR023): 27 nM
- potency estimated from few doses (LATS1; compound concentrations:100 nM and 1000 nM (sheet 'Lestaurtinib' of Supplementary Table 1),run:Lestaurtinib_02748_R1,Plate:MR024): 36.2 nM
- potency estimated from few doses (LATS1; compound concentrations:100 nM and 1000 nM (sheet 'Lestaurtinib' of Supplementary Table 1),run:Lestaurtinib_02748_R3,Plate:MR024): 56.4 nM
- potency estimated from few doses (LATS1; [5]): 27.3 nM
- potency estimated from few doses (LATS1; [6]): 32.9 nM
- potency estimated from few doses (LATS1; compound concentrations:100 nM and 1000 nM (sheet 'Lestaurtinib' of Supplementary Table 1),run:Lestaurtinib_02752_R3,Plate:MR025): 52.3 nM
- potency estimated from few doses (LATS1; compound concentrations:100 nM and 1000 nM (sheet 'Lestaurtinib' of Supplementary Table 1),run:Lestaurtinib_02765_R1,Plate:MR026): 40.4 nM
- potency estimated from few doses (LATS1; compound concentrations:100 nM and 1000 nM (sheet 'Lestaurtinib' of Supplementary Table 1),run:Lestaurtinib_02765_R2,Plate:MR026): 48.6 nM
- potency estimated from few doses (LATS1; compound concentrations:100 nM and 1000 nM (sheet 'Lestaurtinib' of Supplementary Table 1),run:Lestaurtinib_02765_R3,Plate:MR026): 66.7 nM
- potency estimated from few doses (LATS1; compound concentrations:100 nM and 1000 nM (sheet 'Lestaurtinib' of Supplementary Table 1),run:Lestaurtinib_02768_R1,Plate:MR028): 31.7 nM
- potency estimated from few doses (LATS1; compound concentrations:100 nM and 1000 nM (sheet 'Lestaurtinib' of Supplementary Table 1),run:Lestaurtinib_02795_R1,Plate:MR022): 15.1 nM
- potency estimated from few doses (LATS1; compound concentrations:100 nM and 1000 nM (sheet 'Lestaurtinib' of Supplementary Table 1),run:Lestaurtinib_02795_R3,Plate:MR022): 46.9 nM
- potency estimated from few doses (LATS1; compound concentrations:100 nM and 1000 nM (sheet 'Lestaurtinib' of Supplementary Table 1),run:Lestaurtinib_02802_R1,Plate:MR029): 38.6 nM
- potency estimated from few doses (LATS1; compound concentrations:100 nM and 1000 nM (sheet 'Lestaurtinib' of Supplementary Table 1),run:Lestaurtinib_02802_R2,Plate:MR029): 26 nM
- potency estimated from few doses (LATS1; compound concentrations:100 nM and 1000 nM (sheet 'Lestaurtinib' of Supplementary Table 1),run:Lestaurtinib_02896_R1,Plate:MR030): 15.1 nM
- potency estimated from few doses (LATS1; compound concentrations:100 nM and 1000 nM (sheet 'Lestaurtinib' of Supplementary Table 1),run:Lestaurtinib_02896_R2,Plate:MR030): 27.9 nM
- potency estimated from few doses (LATS1; compound concentrations:100 nM and 1000 nM (sheet 'Lestaurtinib' of Supplementary Table 1),run:Lestaurtinib_03172_R1,Plate:MR031): 40.9 nM
- potency estimated from few doses (LATS1; compound concentrations:100 nM and 1000 nM (sheet 'Lestaurtinib' of Supplementary Table 1),run:Lestaurtinib_03172_R2,Plate:MR031): 32.7 nM
- potency estimated from few doses (LATS1; compound concentrations:100 nM and 1000 nM (sheet 'Lestaurtinib' of Supplementary Table 1),run:Lestaurtinib_03172_R3,Plate:MR031): 30.1 nM
- potency estimated from few doses (LATS1; compound concentrations:100 nM and 1000 nM (sheet 'Lestaurtinib' of Supplementary Table 1),run:Lestaurtinib_03252_R1,Plate:MR032): 41.1 nM
- potency estimated from few doses (LATS1; compound concentrations:100 nM and 1000 nM (sheet 'Lestaurtinib' of Supplementary Table 1),run:Lestaurtinib_03260_R2,Plate:MR033): 66 nM
- potency estimated from few doses (LATS1; compound concentrations:100 nM and 1000 nM (sheet 'Lestaurtinib' of Supplementary Table 1),run:Lestaurtinib_03260_R3,Plate:MR033): 57.8 nM
- potency estimated from few doses (MAP2K2; compound concentrations:100 nM and 1000 nM (sheet 'Lestaurtinib' of Supplementary Table 1),run:Lestaurtinib_02339_R1,Plate:MR001): 1930 nM
- potency estimated from few doses (MAP2K2; compound concentrations:100 nM and 1000 nM (sheet 'Lestaurtinib' of Supplementary Table 1),run:Lestaurtinib_02339_R2,Plate:MR001): 822 nM
- potency estimated from few doses (MAP2K2; compound concentrations:100 nM and 1000 nM (sheet 'Lestaurtinib' of Supplementary Table 1),run:Lestaurtinib_02339_R3,Plate:MR001): 836 nM
- potency estimated from few doses (MAP2K2; compound concentrations:100 nM and 1000 nM (sheet 'Lestaurtinib' of Supplementary Table 1),run:Lestaurtinib_02364_R1,Plate:MR002): 1210 nM
- potency estimated from few doses (MAP2K2; compound concentrations:100 nM and 1000 nM (sheet 'Lestaurtinib' of Supplementary Table 1),run:Lestaurtinib_02364_R2,Plate:MR002): 1670 nM
- potency estimated from few doses (MAP2K2; compound concentrations:100 nM and 1000 nM (sheet 'Lestaurtinib' of Supplementary Table 1),run:Lestaurtinib_02367_R1,Plate:MR003): 557 nM
- potency estimated from few doses (MAP2K2; compound concentrations:100 nM and 1000 nM (sheet 'Lestaurtinib' of Supplementary Table 1),run:Lestaurtinib_02367_R2,Plate:MR003): 665 nM
- potency estimated from few doses (MAP2K2; compound concentrations:100 nM and 1000 nM (sheet 'Lestaurtinib' of Supplementary Table 1),run:Lestaurtinib_02367_R3,Plate:MR003): 2220 nM
- potency estimated from few doses (MAP2K2; compound concentrations:100 nM and 1000 nM (sheet 'Lestaurtinib' of Supplementary Table 1),run:Lestaurtinib_02407_R1,Plate:MR005): 96.3 nM
- potency estimated from few doses (MAP2K2; compound concentrations:100 nM and 1000 nM (sheet 'Lestaurtinib' of Supplementary Table 1),run:Lestaurtinib_02407_R2,Plate:MR005): 143 nM
- potency estimated from few doses (MAP2K2; compound concentrations:100 nM and 1000 nM (sheet 'Lestaurtinib' of Supplementary Table 1),run:Lestaurtinib_02407_R3,Plate:MR005): 794 nM
- potency estimated from few doses (MAP2K2; compound concentrations:100 nM and 1000 nM (sheet 'Lestaurtinib' of Supplementary Table 1),run:Lestaurtinib_02422_R3,Plate:MR006): 1800 nM
- potency estimated from few doses (MAP2K2; compound concentrations:100 nM and 1000 nM (sheet 'Lestaurtinib' of Supplementary Table 1),run:Lestaurtinib_02437_R1,Plate:MR007): 159 nM
- potency estimated from few doses (MAP2K2; compound concentrations:100 nM and 1000 nM (sheet 'Lestaurtinib' of Supplementary Table 1),run:Lestaurtinib_02437_R2,Plate:MR007): 1370 nM
- potency estimated from few doses (MAP2K2; compound concentrations:100 nM and 1000 nM (sheet 'Lestaurtinib' of Supplementary Table 1),run:Lestaurtinib_02437_R3,Plate:MR007): 98.9 nM
- potency estimated from few doses (MAP2K2; compound concentrations:100 nM and 1000 nM (sheet 'Lestaurtinib' of Supplementary Table 1),run:Lestaurtinib_02438_R1,Plate:MR008): 1800 nM
- potency estimated from few doses (MAP2K2; compound concentrations:100 nM and 1000 nM (sheet 'Lestaurtinib' of Supplementary Table 1),run:Lestaurtinib_02438_R2,Plate:MR008): 876 nM
- potency estimated from few doses (MAP2K2; compound concentrations:100 nM and 1000 nM (sheet 'Lestaurtinib' of Supplementary Table 1),run:Lestaurtinib_02438_R3,Plate:MR008): 745 nM
- potency estimated from few doses (MAP2K2; compound concentrations:100 nM and 1000 nM (sheet 'Lestaurtinib' of Supplementary Table 1),run:Lestaurtinib_02443_R2,Plate:MR009): 782 nM
- potency estimated from few doses (MAP2K2; compound concentrations:100 nM and 1000 nM (sheet 'Lestaurtinib' of Supplementary Table 1),run:Lestaurtinib_02443_R3,Plate:MR009): 924 nM
- potency estimated from few doses (MAP2K2; compound concentrations:100 nM and 1000 nM (sheet 'Lestaurtinib' of Supplementary Table 1),run:Lestaurtinib_02473_R1,Plate:MR010): 838 nM
- potency estimated from few doses (MAP2K2; compound concentrations:100 nM and 1000 nM (sheet 'Lestaurtinib' of Supplementary Table 1),run:Lestaurtinib_02482_R1,Plate:MR011): 1400 nM
- potency estimated from few doses (MAP2K2; compound concentrations:100 nM and 1000 nM (sheet 'Lestaurtinib' of Supplementary Table 1),run:Lestaurtinib_02482_R2,Plate:MR011): 1360 nM
- potency estimated from few doses (MAP2K2; compound concentrations:100 nM and 1000 nM (sheet 'Lestaurtinib' of Supplementary Table 1),run:Lestaurtinib_02482_R3,Plate:MR011): 1300 nM
- potency estimated from few doses (MAP2K2; compound concentrations:100 nM and 1000 nM (sheet 'Lestaurtinib' of Supplementary Table 1),run:Lestaurtinib_02487_R3,Plate:MR012): 1300 nM
- potency estimated from few doses (MAP2K2; compound concentrations:100 nM and 1000 nM (sheet 'Lestaurtinib' of Supplementary Table 1),run:Lestaurtinib_02496_R3,Plate:MR013): 1430 nM
- potency estimated from few doses (MAP2K2; compound concentrations:100 nM and 1000 nM (sheet 'Lestaurtinib' of Supplementary Table 1),run:Lestaurtinib_02566_R2,Plate:MR014): 1240 nM
- potency estimated from few doses (MAP2K2; compound concentrations:100 nM and 1000 nM (sheet 'Lestaurtinib' of Supplementary Table 1),run:Lestaurtinib_02566_R3,Plate:MR014): 835 nM
- potency estimated from few doses (MAP2K2; compound concentrations:100 nM and 1000 nM (sheet 'Lestaurtinib' of Supplementary Table 1),run:Lestaurtinib_02572_R1,Plate:MR015): 1370 nM
- potency estimated from few doses (MAP2K2; compound concentrations:100 nM and 1000 nM (sheet 'Lestaurtinib' of Supplementary Table 1),run:Lestaurtinib_02577_R1,Plate:MR016): 1370 nM
- potency estimated from few doses (MAP2K2; compound concentrations:100 nM and 1000 nM (sheet 'Lestaurtinib' of Supplementary Table 1),run:Lestaurtinib_02577_R2,Plate:MR016): 883 nM
- potency estimated from few doses (MAP2K2; compound concentrations:100 nM and 1000 nM (sheet 'Lestaurtinib' of Supplementary Table 1),run:Lestaurtinib_02577_R3,Plate:MR016): 852 nM
- potency estimated from few doses (MAP2K2; compound concentrations:100 nM and 1000 nM (sheet 'Lestaurtinib' of Supplementary Table 1),run:Lestaurtinib_02584_R3,Plate:MR017): 1580 nM
- potency estimated from few doses (MAP2K2; compound concentrations:100 nM and 1000 nM (sheet 'Lestaurtinib' of Supplementary Table 1),run:Lestaurtinib_02601_R1,Plate:MR018): 728 nM
- potency estimated from few doses (MAP2K2; compound concentrations:100 nM and 1000 nM (sheet 'Lestaurtinib' of Supplementary Table 1),run:Lestaurtinib_02606_R1,Plate:MR019): 691 nM
- potency estimated from few doses (MAP2K2; compound concentrations:100 nM and 1000 nM (sheet 'Lestaurtinib' of Supplementary Table 1),run:Lestaurtinib_02606_R3,Plate:MR019): 1150 nM
- potency estimated from few doses (MAP2K2; [1]): 976 nM
- potency estimated from few doses (MAP2K2; [2]): 1760 nM
- potency estimated from few doses (MAP2K2; [3]): 1490 nM
- potency estimated from few doses (MAP2K2; [4]): 1320 nM
- potency estimated from few doses (MAP2K2; compound concentrations:100 nM and 1000 nM (sheet 'Lestaurtinib' of Supplementary Table 1),run:Lestaurtinib_02724_R2,Plate:MR021): 1510 nM
- potency estimated from few doses (MAP2K2; compound concentrations:100 nM and 1000 nM (sheet 'Lestaurtinib' of Supplementary Table 1),run:Lestaurtinib_02741_R3,Plate:MR023): 875 nM
- potency estimated from few doses (MAP2K2; compound concentrations:100 nM and 1000 nM (sheet 'Lestaurtinib' of Supplementary Table 1),run:Lestaurtinib_02748_R2,Plate:MR024): 1490 nM
- potency estimated from few doses (MAP2K2; [5]): 842 nM
- potency estimated from few doses (MAP2K2; [6]): 925 nM
